Sampled rows, rich in hits. Any-hit rate of the full collection: about 2.5%.
D2 PAM-1: human D2 receptor positive allosteric modulation; P14416; DiscoveRx D2 beta-arrestin cells, luminescence, 90 min; 100% = 57 uM dopamine signal; potentiation, % (test concentration not listed); 360,000 compounds, 0.23% hits; AID 624464; in the data active means potentiation above about 50%; inconclusive means mostly about 30% to 49%
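PathHunter beta-arrestin assay in DiscoveRx D2 cells. Compounds were added with an EC20 of dopamine (50 nM final) for 90 min at 37 deg C. Luminescence was read 1 h after detection reagent, with 57 uM dopamine as the EC100 control.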
D2 ag-1: agonists of human D2 dopamine receptor. HEK293 T-REx D2 cells, calcium flux agonist mode. activation, % at 2 µM. P14416. 340,000 compounds, 0.53% hits;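 active means activation over 3 SD above normal in the single-dose calcium agonist read, cut at about 30% in these data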
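Agonism is scored from calcium flux in a force-coupled, inducible HEK293 cell line expressing D2, read kinetically for 180 s after compound addition against dopamine controls.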
Apoferritin bind: binds horse apoferritin like a general anesthetic. Potency, µM (highest dose often 77.5 µM), hits mostly inhibitors. P02791. AID 485281. 350,000 compounds, 0.074% hits. apoferritin/1-aminoanthracene competitive binding, fluorescence; active means well fitted inhibition curve with a large enough effect; inconclusive means small, poorly fitted or top-dose-only effect; inactive means no such curve, though single readings can be large or run the other way; further: nearly all actives have a fitted effect of over 20% in size
Target sequence (P02791 2-175 limits assumed): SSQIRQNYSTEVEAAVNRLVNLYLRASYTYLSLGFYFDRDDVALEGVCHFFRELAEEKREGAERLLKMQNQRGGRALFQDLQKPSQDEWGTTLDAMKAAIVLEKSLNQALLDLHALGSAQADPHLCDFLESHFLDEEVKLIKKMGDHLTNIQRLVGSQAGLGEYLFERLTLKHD
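Steps: apoferritin (10 uM) was premixed with half-saturated 1-AMA in PBS, compounds were pin-transferred, plates stood 10 min at room temperature, fluorescence was read at 380/535 nm, and curves were fitted with a Hill equation.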
D2 ag-2: agonists of human D2 dopamine receptor (beta-arrestin); P14416; DiscoveRx PathHunter D2 beta-arrestin, luminescence, 90 min; 100% = 57 uM dopamine signal; activation, % (test concentration not listed); 360,000 compounds, 0.084% hits; in the data active means activation above about 40%; inconclusive means between about 15% and that limit
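Agonist mode: compounds alone added to overnight-plated D2 PathHunter cells for 90 min at 37 C, with 57 uM final dopamine (EC100) defining full response. Beta-arrestin recruitment detected by chemiluminescent reagent, read after 1 h at ambient temperature.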
D2 antag: D2 dopamine receptor (human) antagonism | P14416 | HEK293 TREx D2 cells, calcium flux, dopamine EC80 | inhibition, % at 10 µM | 340,000 compounds, 2% hits; in the data active means inhibition above about 30%; inactive means below that, where a call was filed
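Compounds are added to dye-loaded, induced HEK293 T-REx cells coupled to calcium release via D2; after a 3 min kinetic read an EC80 dopamine stimulus is given and fluorescence is recorded for 3 more min.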
D2 PAM-2: positively modulates the human D2 dopamine receptor allosterically | P14416 | HEK293 T-REx D2, calcium flux, EC20 dopamine potentiation | potentiation, % at 10 µM | 340,000 compounds, 0.34% hits;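 active means potentiation over 3 SD above the plate norm, cut at about 30% in these data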
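Primary screen. Calcium kinetics in induced HEK293 T-REx D2 cells: compound pre-addition 180 s, EC20 dopamine, 180 s more.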
Each line names hits and unclear results; the compound was inactive in the other large screens.

Cn1c(N)c(N2CCN(c3ccccc3)CC2)c(=O)[nH]c1=O	none
C=CCn1c(C)cc(C(=O)COC(=O)/C=C/c2cccc(OC)c2)c1C	Apoferritin bind inconclusive, D2 antag 42
O=C(CNC1CCN(Cc2ccccc2)CC1)Nc1ccc(S(=O)(=O)N2CCCCC2)cc1	D2 antag 37
COc1ccc(CN2CCC(C(=O)c3ccc(Cl)cc3)CC2)cc1	D2 antag 35.3
O=C(NCCC(=O)N(Cc1ccco1)Cc1cccs1)c1ccc(Br)cc1	D2 antag 41.3 (no result: Apoferritin bind)
N#Cc1cccc(Oc2ccc(S(=O)(=O)N3CCCC3)cn2)c1	D2 antag 35.2 (no result: Apoferritin bind)
COC(=O)C1=C(C)N(CCCC(=O)O)C(=O)NC1c1ccc2c(c1)OCO2 (stereo unspecified)	none (no result: D2 ag-1, Apoferritin bind, D2 antag, D2 PAM-2)
O=C(O)c1cccc(CN2C(=O)S/C(=C/c3cccc([N+](=O)[O-])c3)C2=O)c1	D2 antag 33.6
CN1CCN(CCCN2c3ccccc3Sc3ccc(C(F)(F)F)cc32)CC1	D2 antag 79.1
Cc1cc(-c2cc(C(=O)Nc3ccccc3)on2)nc(NCC2CC2)n1	none (no result: D2 ag-1, Apoferritin bind, D2 antag, D2 PAM-2)
CS(=O)(=O)N(CC(=O)Nc1ccc2c(c1)OCO2)Cc1ccc(Cl)cc1	none
O=C(O)c1cc(S(=O)(=O)Nc2ccc(OCc3ccccc3)cc2)ccc1Br	none
Cc1ccc2c(c1)-c1cc(C)nn1C(c1ccc3c(c1)OCO3)N2 (stereo unspecified)	none
CC(C)Cn1c(CCCNC(=O)c2ccc(F)cc2)nc2ccccc21	D2 antag 30.9
CCN(CC)CCOC(=O)c1ccc(NC(=O)CCCN2C(=O)/C(=C/c3cccs3)SC2=S)cc1	Apoferritin bind inconclusive, D2 antag 48.9
CCOC(=O)CC1=C(C#N)C(c2cccnc2)C(C(=O)OCC)=C(N)O1 (stereo unspecified)	D2 antag 37.7
CC(Oc1ccc(F)cc1)C(=O)Nc1cc(S(=O)(=O)N2CCOCC2)ccc1N1CCCC1 (stereo unspecified)	none
O=C(COC(=O)C1(c2ccccc2)CCCC1)N1CCNC1=O	none (no result: Apoferritin bind)
Cc1ccc(S(=O)(=O)Nc2ccc(NC(=O)Nc3ccc(F)cc3F)cc2)cc1	Apoferritin bind inconclusive
CCN(CC)CC(=O)NC1CCCc2c1cnn2-c1cc(F)cc(F)c1 (stereo unspecified)	none (no result: D2 ag-1, Apoferritin bind, D2 antag, D2 PAM-2)
CCn1c(COc2cccc3cccnc23)nnc1SCC(=O)OC	none
COc1cc(NC(=O)c2cccc3c(-c4cccnc4)coc23)cc(OC)c1OC	D2 ag-2 43.5 (no result: D2 ag-1, Apoferritin bind, D2 antag, D2 PAM-2)
CC(C)[C@H](NC(=O)N1CCn2c1nc1ccccc12)C(=O)N[C@H](C(=O)O)c1ccccc1	D2 antag 58.0
O=C(Nc1ccc(OC(F)(F)F)cc1)c1cnc2n(c1=O)CCS2	none
COc1ccc(C/C(C)=N/NC(=S)Nc2ccc(C(C)C)cc2)cc1	D2 antag 36
COC(/C=C/Nc1ccc(C)c(C)c1)=C(C#N)C#N	none
CN(CCCNC(=O)c1cccn2c(=O)c3ccccc3nc12)Cc1ccccc1	D2 antag 31
O=C(COC(=O)/C=C/c1cccc(F)c1)NC1CC1	none (no result: D2 ag-1, Apoferritin bind, D2 antag, D2 PAM-2)
CCN1CCN(C(=O)Nc2cccc(C(F)(F)F)c2)CC1	none
O=C1CSc2ccc(S(=O)(=O)NCc3ccc(F)cc3)cc2N1	none
COc1ccc(NC(=O)C(c2ccc(OC)cc2)N(C)C(=O)CNC(C)=O)cc1 (stereo unspecified)	D2 antag 38
CCOc1ccc(CNC(=O)CCS(=O)(=O)c2cc3c4c(c2)CCN4C(=O)CC3)cc1	none (no result: D2 PAM-1, D2 ag-2, D2 antag)
O=C(N/N=C/c1cn(-c2ccccc2)nc1-c1cc2ccccc2o1)c1ccccc1Br	none
CCN1CCC(NC(=O)Nc2cccc(C(F)(F)F)c2)CC1	D2 antag 36.7
CC(=O)N1N=C(c2cccnc2)OC1c1ccc(C(C)C)cc1 (stereo unspecified)	D2 antag 55.4
O=C(NC1CCN(Cc2ccccc2)CC1)c1c(Cl)cccc1Cl	none
